Hits are enriched below; roughly 6.2% of the tested compounds scored in any of these assays.
LASV entry inh: qHTS for Inhibitors of binding or entry into cells for Lassa Virus | Lassa virus pseudotype entry inhibition, cell reporter | Potency, µM (top dose mostly 37.9 µM), hits mostly inhibitors | 300,000 compounds, 1.2% hits | AID 540256, 2011; calls by dose curve; tested in HEK293 cells; note: nearly all actives have a fitted effect of over 50% in size
FMDV inh: High Throughput Screening for Foot and Mouth Disease Virus Antivirals; FMDV antiviral cell-based qHTS; Potency, µM (top dose mostly 57.9 µM), hits mostly inhibitors; 410,000 compounds, 1.2% hits; AID 1159524, 2015; calls by dose curve; tested in HEK293T cells; note: read-out not given here; nearly all actives have a fitted effect of over 45% in size
Marburg entry inh: qHTS for inhibitors of binding or entry into cells for Marburg Virus. 300,000 compounds, 1.8% hits. AID 540276, 2011. Marburg virus pseudotyped entry inhibition, cell reporter. Potency, µM (highest dose often 37.8 µM), usual class: inhibitors; calls by dose curve; tested in HEK293 cells
HCMV antiviral: qHTS Assay for inhibitors of the human cytomegalovirus (HCMV); HFF cells, HCMV-luciferase reporter, 72 h; active compounds read low; AID 1259415, 2018; 410,000 compounds, 4.5% hits; activity change, negative = inhibition, % at 57.5 µM; in the data active = activity change below about -60%; inconclusive = no clear call, values can overlap the other calls; inactive = above about -39%
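Inhibition of viral replication was scored as loss of reporter luminescence in HFFs infected with HCMV-luciferase (MOI 1 PFU/cell) for 72 h; compounds tested at 2 doses, normalized to buffer and Salinomycin controls.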
Numbers stand for hits; - = inactive; ? = inconclusive; . = not tested or not shown.

SMILES	LASV entry inh	FMDV inh	Marburg entry inh	HCMV antiviral
Cc1sc(NC(=S)NC(=O)c2ccc(C(C)(C)C)cc2)c(C#N)c1C	?	?	8.2µM	?
COc1ccc(N(C(=O)c2snc(C(N)=O)c2N)C(C(=O)NC2CCCC2)c2ccc3ncccc3c2)cc1 (stereo unspecified)	?	-	?	-89.2
Cc1ccc(C)c(S(=O)(=O)c2nnn3c2nc(Nc2ccc(C)c(C)c2)c2sccc23)c1	-	-	.	-
NC1(C#Cc2ccc3oc(=O)c(-n4cc(-c5ccsc5)nn4)cc3c2)CCCCC1	.	-	.	-72
CCOc1cc(/C=C(/C#N)C(=O)Nc2ccc(O)cc2)cc(Br)c1O	?	-	?	-60.7
O=C(Nc1ccc2c(c1)OCCO2)c1cccc2nc3ccccc3nc12	-	?	?	-92.1
COc1ccc(C2C(C#N)=C(N)Oc3cc(O)ccc32)cc1OC (stereo unspecified)	-	-	?	-
O=C(Nc1cccc(C(=O)O)c1)Nc1ccc2c(c1)OCO2	0.316µM	?	?	-
COP(=O)(OC)OC(c1ccc(Cl)cc1)P(=O)(OC)OC (stereo unspecified)	.	-	.	-
O=C(CSc1nc(-c2ccccc2F)nc2cc(=O)[nH]n12)Nc1cccc(C(F)(F)F)c1	-	-	.	-
Cc1cc(Cl)c(OCCOCCN2CCN(C)CC2)c(Br)c1	-	-	?	-
COc1ccc(Nc2nc(N)c([N+](=O)[O-])c(N3CCCC3)n2)cc1	.	-	.	-
COc1ccc(C(=O)CN2CCN(c3ccc(F)cc3)CC2)cc1OC	-	-	-	?
Cc1nc(NC(=O)/C=C/c2ccccc2)n[nH]1	?	?	?	-96
NC(=S)NN=Cc1cc(-c2cccc(N)c2)ccn1	.	-	.	-99.7
Cc1cc(C(=O)OCC(=O)N2CCN(C(=O)c3ccco3)CC2)c(C)n1-c1ccc(F)cc1	?	-	-	-
CN(C)c1ccc(C=C(C#N)C#N)cc1	-	-	?	-
O=C(CCC1N=C2c3ccccc3N=C(SCC(=O)Nc3ccc(F)cc3)N2C1=O)NCc1ccco1 (stereo unspecified)	-	-	.	-
CCc1cc2c(nc1CC)CCN(CCC(C)=NO[C@@H]1O[C@H](COC(C)=O)[C@@H](OC(C)=O)[C@H](OC(C)=O)[C@@H]1OC(C)=O)C2	.	.	-	.
CCc1ccccc1NC(=O)CCS(=O)(=O)c1cccc2nonc12	-	-	?	-
COc1ccc(C(=O)NC(C)c2nc3ccccc3n2C)cc1OC (stereo unspecified)	-	-	-	-
Cc1ccc(Cl)cc1N1CCN(C(=O)C2CCN(Cc3nc(-c4ccc(Cl)cc4)oc3C)CC2)CC1	?	?	-	-
O=C(Nc1ccccc1)Nc1nnc(/C=C/c2ccccc2Cl)s1	-	-	?	-
Cc1ccccc1OCCCCn1cnc2ccccc21	-	-	-	-68
O=C1NC(=O)/C(=C\c2ccc(OCc3cccc(C(=O)O)c3)c(Cl)c2)N1	6.31µM	-	?	-
SMILES	LASV entry inh	FMDV inh	Marburg entry inh	HCMV antiviral
CC(C)(C)n1nnnc1C(c1cccnc1)N1CCN(c2ccccc2F)CC1 (stereo unspecified)	-	-	-	-
O=c1[nH]c(=O)n(Cc2ccccc2)c(O)c1C=NCCCn1ccnc1	?	-	?	-
COc1ccccc1Cc1c(-c2ccccc2)nc2cc(C)c(Br)c(C)n12	.	-	.	-
CCc1cccc(NC(=O)C2CCCN2S(=O)(=O)c2ccc3nc(-c4ccccc4)[nH]c3c2)c1 (stereo unspecified)	-	-	.	-60.3
O=C(Nc1ccc(N2CCCCC2)c(Cl)c1)c1ccc(N2CCOCC2)c([N+](=O)[O-])c1	?	.	?	-80.4
COc1cc(/C=N/Nc2ccccn2)cc(OC)c1O	7.94µM	-	?	-
CS(=O)(=O)c1ncc(Cl)c(C(=O)Nc2ccc3ccccc3c2)n1	?	13µM	8.9µM	-98
CS(=O)(=O)NCCNc1ccc(C(F)(F)F)cc1[N+](=O)[O-]	.	-	.	-
CNc1nc(-c2ccccn2)nnc1-c1ccccc1	?	-	?	-105
Oc1ccc(/C=C/c2ccnc3ccccc23)cc1	?	-	?	-61
CC(=O)N1CCOc2ccc(S(=O)(=O)NCC3CCC(C(=O)NCCC(C)C)CC3)cc21 (stereo unspecified)	-	-	-	?
CC1(c2ccccc2)O[C@@H]2C[C@H]3[C@@H]4CCC5=CC(=O)C=C[C@]5(C)[C@@]4(F)[C@@H](O)C[C@]3(C)[C@]2(C(=O)CO)O1 (stereo partly specified)	?	?	10µM	-
CCO[C@H]1OC(C(=O)NC2CC2)=C[C@@H](c2ccc3c(c2)OCO3)[C@@H]1CCCO	.	-	.	-
CC(C)Oc1ccc(CNC(=O)Cc2ccc(NC(=O)N3CCSc4ncccc43)cc2)cc1	-	-	.	-
CC1CCCN(S(=O)(=O)c2ccc(C(=O)Nc3ccccc3-c3nc4ccccc4[nH]3)cc2)C1 (stereo unspecified)	-	-	?	-
COC(=O)C[C@H]1c2ccccc2[C@@H]2C(=C[C@@H](C)[C@H]3C(=O)N(O)C(=O)[C@H]32)N1C(=O)OC	.	.	-	.
CC(=O)Nc1cccc(NC(=O)c2cc(-c3cccnc3)nc3ccc(Cl)cc23)c1	?	?	?	-
CCOC(=O)c1ccc(N2C(=O)c3[nH]nc(-c4ccc(C)cc4)c3C2c2ccc(O)cc2)cc1 (stereo unspecified)	?	32µM	10µM	-74
Cc1ccc2ccc3cc(C(=O)Nc4ccc(C)c(F)c4)nc3c2[nH]1	?	-	.	-76
Cc1cccc2sc(NNC(=O)c3ccc(S(=O)(=O)N4CCc5ccccc5C4)cc3)nc12	?	?	?	-105.3
CCCc1ccc(-c2cc(C(=O)N/N=C/c3ccc([N+](=O)[O-])o3)c3ccccc3n2)cc1	5.6µM	?	7.1µM	?
O=C(Nc1ccc(F)cc1)Nc1ccc(N2CCCC2)c(S(=O)(=O)Nc2ccccc2Cl)c1	7.3µM	-	7.9µM	-100
Cc1ccc(C(=O)CC2(O)C(=O)N(Cc3ccccc3Cl)c3ccccc32)o1 (stereo unspecified)	-	-	-	-
Cc1ccc(Nc2ccc(S(=O)(=O)N3CCOCC3)cc2[N+](=O)[O-])c(C)c1	?	-	?	-65
CCOC(=O)CCCNC(=O)N1CCc2nc(COc3ccccc3)c3c(c2C1)CO[C@@H](C)C3	.	.	-	.
SMILES	LASV entry inh	FMDV inh	Marburg entry inh	HCMV antiviral
CNC(=O)Oc1ccc(-c2cn3cc(Cl)ccc3n2)cc1	7.3µM	?	8.2µM	?
CC(Sc1nc2c([nH]c3ccccc32)c(=O)n1-c1ccccc1)c1ccccc1 (stereo unspecified)	?	-	.	-82.6
CCCc1nc2ccccc2n2c(-c3ccc(C)cc3)c3c(=O)n(C)c(=O)n(C)c3c12	-	-	-	-
CC1(C)CC(=O)C(N=Nc2ccc3ncsc3c2)=C(O)C1	?	-	-	-
COc1ccc(NC(=O)CSC2=Nc3ccccc3C3=NC(CC(=O)NCc4ccc5c(c4)OCO5)C(=O)N23)cc1 (stereo unspecified)	-	-	.	-
Cc1cc(N2CCOCC2)n2ncc(-c3ccccc3)c2n1	2.6µM	-	?	-
COc1ccc2c(c1)CCCC1(CCCO2)CCCO1 (stereo unspecified)	.	.	.	-
Cc1ncc2c(c1CNC(=O)/C=C/c1cccs1)CCN(C(=O)c1ccc3c(c1)OCCO3)C2	.	-	.	.
Cc1ccc(N2CCN(C(=O)c3ccccc3NC(=O)c3ccccc3C(=O)O)CC2)cc1	?	-	-	-103

From PubChem BioAssay
